Experimental findings from PubChem BioAssay (EPA / NIEHS) are described below.

The structures appear in SMILES notation. Records with an inconclusive call do not appear. Calls of active or inactive are those of the source. The calls were made as follows: active = hit-call score of the fitted dose curve at least 0.9, where 1 is the maximum; inconclusive = response in the unintended direction; inactive = score below 0.9.

Cellular tumor antigen p53 (Homo sapiens), sequence (P04637 whole entry, looked up): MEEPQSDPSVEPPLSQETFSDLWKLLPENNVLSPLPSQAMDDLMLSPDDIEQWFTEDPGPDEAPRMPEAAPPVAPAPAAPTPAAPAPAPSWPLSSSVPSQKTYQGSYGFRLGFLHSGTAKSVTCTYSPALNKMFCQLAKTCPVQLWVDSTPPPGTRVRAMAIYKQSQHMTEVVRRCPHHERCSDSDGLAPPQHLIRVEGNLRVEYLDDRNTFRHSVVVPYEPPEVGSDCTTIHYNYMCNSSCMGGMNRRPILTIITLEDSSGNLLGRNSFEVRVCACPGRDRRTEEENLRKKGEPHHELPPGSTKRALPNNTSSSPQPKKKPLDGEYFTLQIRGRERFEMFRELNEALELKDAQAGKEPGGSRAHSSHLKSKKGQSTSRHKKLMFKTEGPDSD

Test system in the first assay: not listed separately
The assay is described as follows: TOX21_p53_BLA_p5_viability: Viability Assessment in the Tox21 HCT-116 p53 Agonism Beta-lactamase Assay, Phase 5 (AID 2283600). The gist of the method:
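Counter-readout for cytotoxicity: ATP-dependent luminescence from CellTiter-Glo, read in the beta-lactamase wells after 30 min at RT, following a 16 h compound exposure at 37C.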
Take `CC(C)NCC(O)COc1ccc(CCOCC2CC2)cc1` (configuration not stated): the call was inactive.
Same read-out and setting: under `CC(=O)OC(C)OC(C)=O` stands “inactive”.
The same measure, in the same setting: the result for `Cc1ccc(C)c(N)c1` reads “inactive”; that for `CCCCOCCOC(=O)CCCCCCCCC(=O)OCCOCCCC`, “inactive”.

The next assay addresses Cellular tumor antigen p53 (Homo sapiens) (UniProt P04637). Nature of the assay: TOX21_p53_BLA_p4_ratio: Tox21 HCT-116 p53 Agonism Beta-lactamase Assay, Ratio, Phase 4 (AID 2283601). The essentials:
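HCT116 cells carrying an inducible beta-lactamase reporter were plated at 4000 cells/well, rested 5 h, then exposed to compounds in DMSO (217-fold dilution) for 16 h at 37C. CCF4-AM substrate was loaded 2 h at room temperature; 460/530 nm emission ratio scored gain-of-signal versus DMSO.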
As to `COc1ccc2c(c1)N(C[C@H](C)CN(C)C)c1ccccc1S2`, the result was inactive.
Same read-out and setting: the result for `CC(C)NCC(O)COc1ccc(CCOCC2CC2)cc1` (configuration not stated) reads “inactive”.
The same measure, in the same setting: under `Cc1ccc(N)cc1[N+](=O)[O-]` stands “inactive”; under `Nc1ccc(S(=O)(=O)Nc2ccccc2)cc1`, “inactive”.
The same measure, in the same setting: the result for `CC(=O)OC(C)OC(C)=O` reads “inactive”; that for `Cc1ccc(C)c(N)c1`, “inactive”; that for `O=Cc1c2ccccc2c(Cl)c2ccccc12`, “inactive”.
As for `COc1cnc(NS(=O)(=O)c2ccc(N)cc2)nc1`, the outcome was inactive.
Still for that read-out and setting: under `CNC(=O)N(c1ccccc1)c1ccccc1` stands “inactive”; under `ONc1ccccc1`, “inactive”.
With `CCN1CCCC1CNC(=O)c1cc(S(=O)(=O)CC)c(N)cc1OC` (configuration not stated), the outcome was inactive.
The same measure, in the same setting: under `O=S(=O)(O)CO` stands “inactive”; under `Cc1ccc(O)c([C@H](CCN(C(C)C)C(C)C)c2ccccc2)c1`, “inactive”; under `CCCCOCCOC(=O)CCCCCCCCC(=O)OCCOCCCC`, “inactive”.

For another assay, the system named is Thyroperoxidase (TPO), gene 54314. The assay is described as follows: CCTE_Simmons_AUR_rTPO: CCTE's Amplex UltraRed Assay for Thyroperoxidase (TPO) Inhibition, Simmons Lab (AID 2283662).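 As to AC50: potency for loss of signal meaning inhibition of peroxidase activity.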 The gist of the method: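 Rat thyroid microsomal TPO + 25 uM AUR in 200 mM K phosphate; cpd 5 nM–87.5 uM [final], 8 conc, 0.5% DMSO; 300 uM H2O2 starts rxn; 37C dark 30 min; endpoint FI 544/590 nm; n=3.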
With `CCCCOC(=O)c1ccccc1O`, the result was inactive.
On to `S=c1[nH]c2cc(Cl)ccc2s1`, for which the AC50 was 1.54 µM (active).
Regarding `O=c1cc(O)cc[nH]1`, the result was inactive.
Same read-out and setting: under `OC(c1ccccc1)c1ccccc1` stands “inactive”.
In the case of `C=CC1CNC(=S)O1` (configuration not stated), the AC50 is 10.6 µM (active).
Consider `O=C(c1ccccc1)c1ccc(O)cc1`, for which the outcome was inactive.
On the same count and under the same terms, the result for `CCOC(=O)c1cccc(O)c1` reads “inactive”; that for `CN(C)C(=S)N(C)C`, “inactive”; that for `Oc1cccnc1`, “inactive”.
The same measure, in the same setting: under `CSc1nc2ccccc2s1` stands “inactive”; under `OCc1ncccc1O`, “inactive”.
`O=c1cccc(O)[nH]1`: the AC50 was 9.01 µM (active).
On the same count and under the same terms, under `O=c1[nH]c2ccccc2s1` stands 31.3 µM (active).
Regarding `Cc1ccc(C=C2C(=O)C3(C)CCC2C3(C)C)cc1` (configuration not stated), the compound was called inactive.
Consider `O=[N+]([O-])c1ccc2[nH]c(=S)[nH]c2c1`, for which the half-maximal activity concentration (AC50) was 0.315 µM (active).
Turning to `COc1c[nH]ccc1=O`, the compound was classed as inactive.
As to `O=C1CC(c2ccc(O)cc2)Oc2cc(O)cc(O)c21` (configuration not stated), the concentration at half-maximal activity (AC50) was 0.742 µM (active).
For the compound `O=C(NO)c1ccccc1O`, the half-maximal activity concentration (AC50) is 0.358 µM (active).
As for `Cn1c(=S)[nH]c2ccccc21`, the AC50 is 0.503 µM (active).

Test system in another assay: not listed separately
Nature of the assay: CCTE_Simmons_CellTiterGLO_HEK293T: Viability Assessment in CCTE's Assays for Thyroperoxidase (TPO) Inhibition, Simmons Lab (AID 2283665).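 As to AC50: cells exposed to compound for 24 h before readout; actives reduce ATP signal below DMSO vehicle meaning cytotoxicity.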 The essentials:
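HEK293T cells in DMEM with 1% FBS were dosed with 8 concentrations (5 nM–87.5 uM final, 0.5% DMSO) for 24 hr at 37C; ATP content was read by CellTiter-Glo luminescence, loss-of-signal versus DMSO, three biological replicates.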
On to `CCCCOC(=O)c1ccccc1O`, for which the AC50 was 53.6 µM (active).
`S=c1[nH]c2cc(Cl)ccc2s1`: the compound was classed as inactive.
On to `O=C(c1ccccc1)c1ccc(O)cc1`, for which the result was inactive.
Take `CCOC(=O)c1cccc(O)c1`: the compound was called inactive.
As for `Oc1cccnc1`, the call was inactive.
Consider `CSc1nc2ccccc2s1`, for which the AC50 is 53.6 µM (active).
As to `OCc1ncccc1O`, the outcome was inactive.
The same measure, in the same setting: under `O=c1cccc(O)[nH]1` stands “inactive”.
In the case of `Cc1ccc(C=C2C(=O)C3(C)CCC2C3(C)C)cc1` (configuration not stated), the AC50 was 15.3 µM (active).
Turning to `O=C1CC(c2ccc(O)cc2)Oc2cc(O)cc(O)c21` (configuration not stated), the result was inactive.
